Compounds with a hit are over-represented: about 7.4% of the library has one in this group of screens.
SMN2 splice up = SMN2 splice variant enhancement | hit rate 2.8% among 210,000 | AID 1458 | HEK293 SMN2-luciferase splicing reporter, luminescence, 30-36 h | Potency, µM (top dose mostly 46.1 µM), inactives show top-dose activity change, positive = activation, hits mostly activators; note: % of control where 0% means no effect; nearly all actives have a fitted effect of over 55% in size
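HEK293 cells carry an SMN2 […]–luciferase reporter in which exon 7 inclusion puts luciferase in frame. Cells were plated 10-12 h before compound addition, then incubated 30-36 h at 37C. ONE-Glo luminescence was read; sodium butyrate at 4.5 mM final served as control.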
NPC1 promoter act = NPC1 promoter activation; Potency, µM (series often up to 9.22 µM), without a hit: at the highest dose activation, most hits filed as activators; Huh7 NPC1 promoter luciferase reporter, 24 h; hit rate 2.4% among 320,000; AID 485313; note: % of control where 0% means no effect; nearly all actives have a fitted effect of over 60% in size
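Stably transfected Huh7 (NPC1 promoter→luciferase), 1500 cells/well in Opti-MEM + 10% FBS, 2 h settle, then compound 24 h at 37 °C. Luminescence after 10 min with Amplite reagent.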
KinaseGlo FLuc = blocks Kinase-Glo luciferase, a counter-screen artifact; Kinase-Glo luciferase, ATP luminescence, 8 min; hit rate 0.28% among 200,000; AID 1379; Q27757; Potency, µM (series often up to 38.3 µM), without a hit: at the top dose activity change, negative = inhibition, actives largely listed as inhibitors; note: % is set by controls: 0 for no effect and ±100 for the full control effect; nearly all actives have a fitted effect of over 60% in size
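Compound is pinned into ATP-containing buffer (10 uM ATP, imidazole pH 7.2, 7 mM MgCl2). Kinase-Glo luciferase reagent is then added. Light output is recorded following an 8-min room-temperature incubation.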
FLuc counter = counter-screen for miR-21 project: firefly luciferase inhibitors or activators; purified FLuc, Km substrates, luminescence inhibition; Potency, µM (series often up to 57.5 µM), inactives show top-dose activity change, negative = inhibition, most hits filed as inhibitors; hit rate 6.9% among 360,000; AID 588342;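 note: plate controls were vehicle for no effect and reference inhibitor for full effect; nearly all actives have a fitted effect of over 55% in size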
Target sequence (P08659 whole entry, looked up): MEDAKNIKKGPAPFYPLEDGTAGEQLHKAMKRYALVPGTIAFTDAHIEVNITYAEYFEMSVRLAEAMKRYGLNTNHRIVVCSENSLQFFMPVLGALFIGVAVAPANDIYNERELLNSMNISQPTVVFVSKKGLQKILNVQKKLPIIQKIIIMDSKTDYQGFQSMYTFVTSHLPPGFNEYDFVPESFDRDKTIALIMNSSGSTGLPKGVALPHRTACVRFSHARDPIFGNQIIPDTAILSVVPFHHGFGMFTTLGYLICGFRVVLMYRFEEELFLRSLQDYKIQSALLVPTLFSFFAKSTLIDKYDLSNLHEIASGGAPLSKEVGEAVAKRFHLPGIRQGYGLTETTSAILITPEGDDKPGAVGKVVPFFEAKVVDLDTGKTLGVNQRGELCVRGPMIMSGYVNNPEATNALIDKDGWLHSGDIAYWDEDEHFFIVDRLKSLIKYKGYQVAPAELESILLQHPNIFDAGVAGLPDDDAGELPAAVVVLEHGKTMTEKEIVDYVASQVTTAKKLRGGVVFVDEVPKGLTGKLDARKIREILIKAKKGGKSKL
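Purified P. pyralis luciferase (10nM final) with 10uM D-luciferin and 10uM ATP (Km levels) in 50mM Tris acetate pH 7.5, 10mM Mg acetate, 0.01% Tween-20, 0.05% BSA; qHTS 6-point titration, ~60 µM downward; luminescence read.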
Rab9 prom act = activates the Rab9 promoter. Huh7 Rab9 promoter-luciferase reporter, luminescence, 24 h. Potency, µM (highest dose often 9.22 µM), without a hit: at the highest dose activation, negative = inhibition, usual class: activators. hit rate 2.8% among 320,000. AID 485297; note: % of control where 0% means no effect; nearly all actives have a fitted effect of over 60% in size
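Rab9 promoter-driven luciferase in stably transfected Huh7 cells; 1500 cells/well rested 2 h, exposed to compound in DMSO for 24 h at 37 °C, 5% CO2. Luminescence read 10 min after adding luciferase reagent at ambient temperature.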
ELG1 genotox = genotoxicity induction in ELG1-luciferase HEK293T cells | HEK293T ELG1-luciferase reporter, luminescence, 16 h | Potency, µM (series often up to 46 µM), inactives show top-dose activity change, positive = activation, hits mostly activators | hit rate 1.3% among 330,000 | AID 504466; note: % of control where 0% means no effect; nearly all actives have a fitted effect of over 60% in size
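16 hr compound incubation (37 °C, 5% CO2) of HEK293T cells carrying luciferase-tagged ELG1; luciferase then measured by ONE-Glo luminescence after 30 min at RT.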
An asterisk follows results filed as active; ? = inconclusive; nt = not tested or not shown; [ ] = another dose, or the depositor's remark. Calls come from the whole dose curve; as a rule, active = well fitted curve in the direction sought with a large enough effect; inconclusive = small, poorly fitted or top-dose-only effect, or another doubt; inactive = no such curve, though single readings can be large; an effect the other way counts as inactive or inconclusive. Potency is the fitted concentration of half-maximal effect.

SMILES	SMN2 splice up	NPC1 promoter act	KinaseGlo FLuc	FLuc counter	Rab9 prom act	ELG1 genotox
Cc1occc1C(=O)N/N=C/c1cccc2ccccc12	nt	?	nt	5.4µM*	2.2µM*	7.3µM*
O=C(Cc1ccccc1)Nc1nc(-c2cccs2)cs1	-7%	25%	1%	19µM*	20%	4%
Cc1ccccc1-c1nc(NC(=O)CSc2ncnc3sc4c(c23)CCCC4)ns1	-6%	nt	nt	0%	nt	nt
C=C(C)C(=O)c1cccs1	3%	nt	2%	nt	nt	nt
COc1cccc(OCc2cc(C(=O)N(C)C3CCOCC3)no2)c1	nt	-1%	nt	2%	13%	0%
CC(=O)n1cc(/C=N/NC(=O)c2ccc(Cl)cc2)c2ccccc21	nt	29%	nt	3.4µM*	23%	8%
O=C(Nc1ccccn1)c1ccc2ccccc2n1	11µM*	?	?	0.95µM*	4.5µM*	?
CCc1ccccc1NC(=O)Nc1ccsc1C(=O)OC	nt	-5%	nt	?	1%	3%
CSc1cccc(NC(=O)c2cnccn2)c1	21%	10%	-5%	?	24%	6%
Cc1ccccc1-c1ncnn1-c1sc2c(c1C#N)CCCCC2	-9%	nt	nt	0.34µM*	nt	nt
O=C(c1ccc2nc[nH]c2c1)N1CCN(c2ncc(C(F)(F)F)cc2Cl)CC1	nt	-2%	nt	1%	-6%	-6%
O=C(N/N=C/c1cn(Cc2ccccc2)c2ccccc12)c1ccncc1	-71%	-8%	-2%	?	-9%	-5%
O=C(NCc1ccccc1)c1ccc(NC(=O)c2ccco2)cc1	nt	6%	nt	1%	9%	0%
Cc1cccc(/C=C2\Sc3ccc(C(=O)N4CCC(C(N)=O)CC4)cc3N(C)C2=O)c1	nt	-20%	nt	19µM*	-6%	-9%
CS(=O)(=O)c1ccc2nc(NC(=O)c3cc4ccccc4o3)sc2c1	21%	?	-5%	2.7µM*	?	1%
COc1ccc(C(=O)CSc2nccn2C)cc1	nt	2.8µM*	nt	17µM*	3.5µM*	23µM*
NCCc1ccn[nH]1	0%[20.6 µM]	1%	1%[17.1 µM]	2%	3%	3%
CN(Cc1nc(-c2ccccn2)no1)S(=O)(=O)c1ccccc1	22%	12%	-1%	-9%	-1%	?
CC(=NCc1ccco1)c1c(C)[nH]n(-c2nc3ccccc3s2)c1=O	nt	?	nt	7.6µM*	?	3.7µM*
CC(=O)Nc1ccc(C(=O)Nc2ccc3c(c2)N(C2CCCC2)C(=O)c2ccccc2S3)cc1	nt	nt	nt	-8%	nt	nt
COc1cccc(OCc2cc(C(=O)N(C)Cc3nc(C)cs3)no2)c1	nt	3.2µM*	nt	12µM*	2.2µM*	12µM*
CCOC(=O)c1sc(N)c(C(=O)OC)c1C	nt	27%	-2%	15µM*	30%	17%
CN(Cc1c(F)cccc1Cl)C(=O)CNC(=O)c1sc2ccccc2c1Cl	nt	22%	nt	?	17%	?
COc1ccc(N(CC(=O)N2CCOCC2)S(C)(=O)=O)cc1	nt	-4%	nt	0%	0%	-1%
C[C@@H](Oc1ccccc1)c1nnn(Cc2ccccc2)c1-c1c([C@@H](C)Oc2ccccc2)nnn1Cc1ccccc1	nt	-4%	nt	-1%	-2%	-3%
SMILES	SMN2 splice up	NPC1 promoter act	KinaseGlo FLuc	FLuc counter	Rab9 prom act	ELG1 genotox
CC1CC(=O)N(CC(=O)NC2CCCCC2)c2ccccc2S1 (stereo not given)	nt	-2%	nt	0%	-1%	-1%
CCN1CCc2c(sc(NC(=O)c3cc4ccccc4cc3OC)c2C(N)=O)C1	nt	-5%	nt	9.5µM*	4%	10%
COc1ccc(C(=O)Nc2ccc(CN3CCOCC3)cc2)cc1Br	nt	3%	nt	15µM*	-1%	2%
COc1ccccc1CNC(=O)C/C(C)=N/NC(=O)COc1ccc(C)cc1Br	25%	-7%	-4%	-3%	-2%	-1%
c1cnc(N2CCN(c3ncnc4c3oc3ccccc34)CC2)nc1	nt	-2%	nt	-1%	8%	12%
CN(C)CCCNS(=O)(=O)c1cc(Cl)ccc1Cl	11%	-1%	-1%	6%	17%	18µM*
